# From PubChem BioAssay AID624125 (The Scripps Research Institute Molecular Screening Center, 2012)
# Values joined by “and” are separate entries in the source; they are usually repeats but may differ in a detail not shown here. Equal entries are not always repeated. The campaign covered roughly 360,000 compounds. About 2,600 (0.72%) were called active. What follows is part of a selection rich in actives, with near analogues and random picks from the rest. Unmarked numbers belong to inactive results.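 The calls were made as follows: active = inhibition above its plate's cutoff, the mean inhibition of sample wells plus 3 SD (cut at about 27% in these data); inactive = the rest.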
# Molecular target: Muscarinic acetylcholine receptor M4 (Homo sapiens) (UniProt P08173)
# Sequence (P08173 whole entry, looked up): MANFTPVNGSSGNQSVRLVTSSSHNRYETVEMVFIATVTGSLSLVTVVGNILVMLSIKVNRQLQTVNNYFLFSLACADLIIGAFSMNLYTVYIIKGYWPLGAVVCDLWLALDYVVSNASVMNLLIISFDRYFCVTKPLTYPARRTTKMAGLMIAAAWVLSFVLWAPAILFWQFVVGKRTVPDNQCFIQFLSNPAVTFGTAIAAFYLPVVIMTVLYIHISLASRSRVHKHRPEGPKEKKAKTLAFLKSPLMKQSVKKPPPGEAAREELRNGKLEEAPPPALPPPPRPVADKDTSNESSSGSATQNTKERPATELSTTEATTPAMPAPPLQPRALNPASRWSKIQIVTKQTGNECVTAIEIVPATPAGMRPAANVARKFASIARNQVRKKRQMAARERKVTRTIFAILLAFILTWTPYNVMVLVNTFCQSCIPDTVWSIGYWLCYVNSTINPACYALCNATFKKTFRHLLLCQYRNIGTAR
# Assay: CHRM4 blockers of acetylcholine calcium response – CHO cells, Fluo-8 calcium fluorescence, primary screen (AID 624125);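 also: 0% = acetylcholine EC80 with DMSO and 100% = DMSO without agonist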
# Conditions: CHO-hM4 cells, ACh EC80, Fluo-8 calcium fluorescence; at 3 µM; stronger effect = higher value
row,SMILES,inhibition
1,CN(Cc1cc2cc(F)ccc2[nH]1)Cc1nc(-c2cnccn2)no1,-8.36%
2,Cc1cc(-c2nnc(SCC(=O)Nc3ccc(F)cc3)n2N)n[nH]1,8.94%
3,O=C(NCC(c1cccs1)N1CCOCC1)c1cc(Cl)ccc1[N+](=O)[O-] (stereo not given),-29.6%
4,COc1ccc(CN2CCN(Cc3cn(C)nc3-c3ccccc3)CC2CCO)c(C)c1C (stereo not given),-2.82%
5,COc1ccc(S(=O)(=O)N2CCCC(C(=O)N3CCN(C)CC3)C2)cc1C (stereo not given),-3.22%
6,CCN(CCCCOC(=O)c1ccc(OC)c(OC)c1)C(C)Cc1ccc(OC)cc1 (stereo not given),61.6% (active)
7,Cc1c(CN2CCCC(C(=O)c3cccc(Cl)c3)C2)c(=O)n(-c2ccccc2)n1C (stereo not given),7.63%
8,COc1ccc(CCN2C(=O)N(c3ccc(OC)cc3)C(=O)C2CC(=O)Nc2ccc(OC)cc2)cc1 (stereo not given),-16.8%
9,CCc1cc(C(c2ccccc2OC)N2CCOCC2)c(NC(=O)c2ccccc2)s1 (stereo not given),-6.12%
10,CCC(Oc1ccccc1)C(=O)NCc1cccnc1 (stereo not given),-2.11%
11,COc1ccc(C(=O)OCC(=O)NCCCc2ccccc2)cc1OC,2.28%
12,C=C(C)c1cccc(C(C)(C)NC(=O)N2CCN(c3ncccn3)CC2)c1,6.08%
13,C#C[C@]1(O)CC[C@H]2[C@@H]3CCC4=CC(=O)CC[C@@H]4[C@H]3CC[C@@]21CC,-4.91% and 3.68%
14,Cc1c(C(=O)Nc2ccccc2)sc2nc3n(c(=O)c12)CCCCC3,-0.96%
15,O=C(CC1Oc2ccccc2NC1=O)NCCCN1CCN(Cc2ccccc2)CC1 (stereo not given),-1.94%
16,COc1ccc(C(=O)Oc2ccc(-c3nnco3)cc2)cc1S(=O)(=O)N1CCOCC1,-11.2%
17,COc1ccc(C(=O)N2CCCCC2c2cc(C(=O)Nc3ccccc3)no2)cc1 (stereo not given),-6.76%
18,CCC1SC(CC)C(=O)N(CC(=O)NC2CCCCC2)C1=O (stereo not given),4.12%
19,CN(C)C1=NC[C@H](Cc2ccccc2)N1CCc1ccc(F)cc1,-0.99%
20,Cc1cc(=O)oc2cc(NC(=O)C3CC(=O)N(Cc4ccccc4)C3)ccc12 (stereo not given),-0.59%
21,O=C(Nc1ccccc1)c1nnsc1S(=O)(=O)c1ccc(Cl)cc1,70.3% (active)
22,O=[N+]([O-])c1c(NCCO)cc(Sc2nc3ccccc3s2)c2nonc12,74.6% (active)
23,O=c1[nH]c(=O)n(Cc2ccco2)c2c1C(C(F)(F)F)(C(F)(F)F)N=C(c1ccco1)N2,4%
24,O=C(Nc1ccc(F)cc1)c1cc2c(s1)CCCC2,1.82%
25,CN(C)c1ccc(CSc2ccccc2)cc1,-16.2%
